The record followed here is PubChem BioAssay (NCI).

Structures are written as SMILES. About 83,000 compounds went through this panel and 20% of them were active in at least one assay; those are over-represented in the sample as a whole.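 Plates (96-well) were seeded with cells, treated with compound at one concentration, and incubated for 48 hours before percent growth was determined.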 Values without a mark were called inactive. Calls of active or inactive are those of the source. Rule for the calls: active = growth percent below 10; inactive = the rest.

Experiment in all cases: NCI-60 one-dose screen, 48 h (100 = growth as untreated, 0 = no growth, -100 = all killed)
What all share (details): 10 µM unless noted

The subject of experiment [1] is SR leukemia.
Experiment [2] relates to RPMI-8226 leukemia.
Experiment [3] concerns OVCAR-8 ovarian.
Experiment [4] has as its system OVCAR-5 ovarian.
In experiment [5] the test system is OVCAR-4 ovarian.
The test system of experiment [6] is SK-OV-3 ovarian.
The subject of experiment [7] is IGROV1 ovarian.
Experiment [8] relates to OVCAR-3 ovarian.
Experiment [9] deals with HS 578T breast.
Experiment [10] has as its system NCI/ADR-RES ovarian.
For experiment [11], the system named is T-47D breast.
For experiment [12], the system named is BT-549 breast.
Experiment [13] concerns MDA-MB-435 melanoma.
Experiment [14] deals with SW-620 colon.
In experiment [15] the test system is MCF7 breast.
Experiment [16] concerns HCT-116 colon.
The test system of experiment [17] is HCC-2998 colon.
Experiment [18] has as its system KM12 colon.
The subject of experiment [19] is MDA-MB-468 breast.

As to `COc1cc(C2C(C(=O)OCc3ccccc3)=C(C)Nc3nc4ccccc4n32)cc(OC)c1OC` (configuration not stated), the growth in experiment [1] was 11.3%; in experiment [2], 48.8%; in experiment [3], 13.5%; in experiment [4], 45.5%; in [5], 1.46% (active); in experiment [6] it was 25.6%. The growth in experiment [7] is 44.1%; in experiment [8] it was 12.1%; in [9], 14%; in experiment [10] it was 6.58% (active); in experiment [11], 55.6%; in experiment [12], 14.2%. The growth is -34.7% (active) in experiment [13]; 31.4% in experiment [14]; 7.08% (active) in [15]; 2.8% (active) in experiment [16]; 27.8% in [17]; 38% in experiment [18]. Also, in [19], the growth is -38% (active).

In the case of `O=C(Nc1nc2ccc([N+](=O)[O-])cc2s1)Nc1ccccc1F`, the growth is 15.1% in experiment [1]; -19.2% (active) in [2]; 15.1% in experiment [3]; 15.5% in experiment [4]; 16.6% in experiment [5]; -14.2% (active) in experiment [6]. In addition, the growth in experiment [7] is 21.7%; in experiment [8] it was 24.6%; in experiment [9], 0.171% (active); in [10], 7.3% (active); in [11], -5.6% (active); in [12] it was -13.8% (active). Besides, the growth in experiment [13] is 12.7%; in experiment [14], 16.6%; in experiment [15], -0.503% (active); in experiment [16], 3.1% (active); in experiment [17] it was 23.8%; in [18], 13.6%. For the same compound, the growth in experiment [19] was -15.4% (active).

Take `O=C(N/N=C/c1c[nH]c2ccccc12)Nc1ccccc1Cl`: the growth was 5.61% (active) in experiment [1]; 7.68% (active) in experiment [2]; -7.94% (active) in experiment [3]; 23.1% in [4]; 53.9% in [5]; 15.4% in experiment [6]. For the same compound, the growth in [7] was 19.9%; in [8], -28.4% (active); in [9], 8.49% (active); in experiment [10], -9.92% (active); in experiment [11] it was 44.9%; in experiment [12], 1.24% (active). Besides, the growth in experiment [13] is 2.02% (active); in experiment [14], 26.1%; in experiment [15] it was 1.71% (active); in experiment [16], -12.7% (active); in [17], -22% (active); in experiment [18], -44.2% (active). In addition, the growth in [19] is -21.3% (active).

Consider `O=C1/C(=C/C=C/c2ccco2)SC(=S)N1CC(=S)C1C=CS(=O)(=O)C1` (configuration not stated), for which the growth is 39% in experiment [1]; 63.9% in [2]; 97.1% in experiment [3]; 100% in experiment [4]; 96.1% in experiment [5]; 105% in experiment [6]. Also, the growth in experiment [7] was 92.7%; in experiment [8], 65.9%; in experiment [9] it was 109%; in experiment [10], 95.8%; in [11], 80.2%; in experiment [12], 88.1%. The growth in experiment [13] was 96.7%; in [14], 76.9%; in experiment [15] it was 27.9%; in [16] it was 83.4%; in experiment [17], 103%; in experiment [18], 89.4%. In addition, in [19], the growth was -16.5% (active).

Turning to `O=C1Nc2cc(-c3ccc(NS(=O)(=O)c4ccc([N+](=O)[O-])cc4)cc3)ccc2/C1=C/c1ccc[nH]1`, the growth in experiment [1] is 12.9%; in [2] it was 13.5%; in experiment [3], 7.53% (active); in [4], 27.5%; in [5], 6.68% (active); in [6] it was -16.9% (active). Moreover, the growth in experiment [7] was 39.2%; in experiment [8], -29.4% (active); in experiment [9], 41.6%; in experiment [10], 24.4%; in experiment [11], 15.9%; in experiment [12], -23% (active). Also, the growth is 1.34% (active) in experiment [13]; 6.1% (active) in experiment [14]; -23.6% (active) in experiment [15]; -48.6% (active) in experiment [16]; 32.2% in experiment [17]; 27.5% in experiment [18]. Also, the growth in experiment [19] is -29.6% (active).

Regarding `CCN(C(=O)CN1C(=O)/C(=C/c2ccco2)SC1=S)C1CCS(=O)(=O)C1` (configuration not stated), the growth was 87.5% in experiment [1]; 101% in experiment [2]; 101% in experiment [3]; 111% in experiment [4]; 94.2% in experiment [5]; 101% in experiment [6]. Moreover, the growth in experiment [7] is 111%; in experiment [8] it was 103%; in [9] it was 118%; in [10], 93.6%; in experiment [11], 78.1%; in [12] it was 97%. Moreover, the growth was 92.2% in [13]; 102% in [14]; 91.8% in [15]; 98.2% in experiment [16]; 106% in experiment [17]; 103% in experiment [18]. Also, in [19], the growth was 61%.

`Cc1ccc2c(c1)/C(=C/C(=O)c1cc3ccccc3oc1=O)C(=O)N2`: the growth was 6.51% (active) in experiment [1]; 36.7% in [2]; 54.9% in [3]; 77.4% in experiment [4]; 53.9% in experiment [5]; 100% in experiment [6]. In addition, the growth in experiment [7] was 102%; in [8] it was -0.742% (active); in [9], 78%; in experiment [10], 65.9%; in [11], 72.8%; in [12], 68.8%. The growth in experiment [13] was 75.5%; in experiment [14], -94.7% (active); in [15] it was 55.9%; in experiment [16], 18.9%; in experiment [17], 106%; in experiment [18], 86.9%. Moreover, the growth in experiment [19] is -69.3% (active).

`COc1ccc2[nH]c(=O)c(CSc3ccccc3Nc3nccc(-c4ccc5c(c4)OCO5)n3)cc2c1`: the growth in [1] is 67.3%; in experiment [2], 68.2%; in experiment [3], 79.2%; in experiment [4], 103%; in experiment [5], 61.1%; in experiment [6] it was 112%. Further, the growth in [7] is 87.4%; in experiment [8], 92.3%; in experiment [9] it was 89.4%; in experiment [10], 74.3%; in experiment [11] it was 52%; in experiment [12] it was 67.3%. The growth in experiment [13] is 74.5%; in experiment [14], 106%; in [15] it was 68.2%; in experiment [16], 70%; in experiment [17], 110%; in [18], 89.7%. Besides, the growth in experiment [19] is 66.5%.
